Entries with a potency or affinity are not part of this list.
The compounds below were run against Protein translocase subunit SecA (Escherichia coli (strain K12)) (UniProt P10408) (assay: Assay to Identify E. coli SecA ATPase Inhibitors). Details: 30 µM.
Format: functional
Design: scale not given: direction of the effect not stated beside the values

Sequence of Protein translocase subunit SecA (Escherichia coli (strain K12)) (P10408 whole entry): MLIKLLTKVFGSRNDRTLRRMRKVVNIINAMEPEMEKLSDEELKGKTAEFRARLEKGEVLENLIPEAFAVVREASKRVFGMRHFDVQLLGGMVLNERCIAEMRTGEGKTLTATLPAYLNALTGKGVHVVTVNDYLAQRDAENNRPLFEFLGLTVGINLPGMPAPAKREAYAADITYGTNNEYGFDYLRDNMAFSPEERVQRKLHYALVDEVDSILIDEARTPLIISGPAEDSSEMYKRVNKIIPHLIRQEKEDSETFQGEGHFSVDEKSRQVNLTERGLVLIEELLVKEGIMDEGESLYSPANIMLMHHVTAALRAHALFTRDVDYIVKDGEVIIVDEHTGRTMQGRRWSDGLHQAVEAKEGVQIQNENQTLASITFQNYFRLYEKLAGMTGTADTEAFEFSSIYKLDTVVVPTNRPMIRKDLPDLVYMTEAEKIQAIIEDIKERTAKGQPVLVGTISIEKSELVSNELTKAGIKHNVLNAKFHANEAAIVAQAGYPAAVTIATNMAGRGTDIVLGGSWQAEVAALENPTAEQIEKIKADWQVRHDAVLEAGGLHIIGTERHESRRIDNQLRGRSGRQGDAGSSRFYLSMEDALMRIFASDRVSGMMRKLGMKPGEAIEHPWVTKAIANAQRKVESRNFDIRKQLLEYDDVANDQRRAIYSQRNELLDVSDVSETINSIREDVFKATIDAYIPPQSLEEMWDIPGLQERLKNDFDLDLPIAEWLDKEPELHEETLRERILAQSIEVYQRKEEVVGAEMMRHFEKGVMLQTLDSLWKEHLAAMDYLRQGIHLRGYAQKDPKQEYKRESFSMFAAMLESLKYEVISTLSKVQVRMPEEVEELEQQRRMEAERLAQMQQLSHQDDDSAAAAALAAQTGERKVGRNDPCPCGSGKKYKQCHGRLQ

Row | Compound | Percent Effect [%]
1 | O=C(c1cnccn1)N1CCOCC2(CCN(C3CCOCC3)C2)C1 (stereo not given) | -3.59
2 | CC(C)OCc1ncn2c1CN(Cc1cccs1)CCC2 | -1.74
3 | O=C(CCN1CCC(C(=O)c2cc(F)ccc2F)CC1)NC1CC1 | -5.55
4 | CCCC(NC(=O)c1cc(C)ccc1C)c1nnn[nH]1 (stereo not given) | -4.53
5 | Cc1ncc(CNC(=O)CCOc2ccccc2)c(C2CCCN2C)n1 (stereo not given) | -0.839
6 | CCCc1noc(CCC(=O)N2CCCC2c2noc(C3CC3)n2)n1 (stereo not given) | -5.01
7 | CCn1ccnc1CN1CCN(CCOc2ccccc2OC)CC1 | -1.18
8 | COc1ccc(CN2CCn3cc(CN4CCCCC4)nc3C2)cc1 | -4.9
9 | N#CC1(C(=O)N2CCN(Cc3ccon3)CC2)CCC1 | -1.32
10 | CN1CCOC(CNCc2coc(-c3ccccc3)n2)C1 (stereo not given) | 0.225
11 | O=C(C1=CC2(CCNCC2)c2ccccc21)N1CCCC1 | -0.609
12 | COc1ccc(CCN2CCCC2Cn2nc(C)nc2C)cc1 (stereo not given) | -3.93
13 | Cc1ccc(NC(=O)NCCCc2n[nH]c(N)c2C#N)cc1 | -1.33
14 | Cc1cc(C)cc(NC(=O)CN2CCCC(n3cncn3)C2)c1 (stereo not given) | -3.62
15 | CC(CNc1cncc(-n2cccn2)n1)N(C)c1ccccc1 (stereo not given) | -0.428
16 | CCC(C)(C)NC(=O)CN(C)C(c1cccc(F)c1)c1ccccn1 (stereo not given) | 0.66
17 | O=C(C1CCOCC1)N1CCC2(CC1)CC(Oc1ccccc1)CO2 (stereo not given) | 0.293
18 | CCOc1cc(C(=O)N2CCCC(c3noc(C)n3)C2)ccn1 (stereo not given) | -5.03
19 | O=C1[C@@H]2CCN(Cc3ccoc3)C[C@@H]2OCCN1Cc1cccnc1 | -4.73
20 | Cc1cc(C)n(CC2CCCN2C(=O)CCCc2ccccn2)n1 (stereo not given) | -6.25

Row | Compound | Percent Effect [%]
21 | O=C(Nc1nc2c(s1)CCC2)c1cccnc1N1CCOCC1 | -0.311
22 | Cc1ncsc1C(=O)NC1CCN(Cc2cccnc2)CC1 | -7.38
23 | CCN1CCN(c2ncc(-c3cc(C)no3)c(-c3ccc(C)s3)n2)CC1 | -2.83
24 | COc1ccc(C2CCCN2C(=O)NCCNc2ncccn2)cc1 (stereo not given) | 0.96
25 | COCCN1C(=O)C[C@H]2[C@H]1CCN2Cc1ccc(OC)cc1 | -2.83
26 | O=C(NCCc1cccs1)[C@H]1CO[C@H]2CCNC[C@H]2C1 | 0.545
27 | Cc1cnn(CCNCc2ccc(OCc3csc(C)n3)cc2)c1 | -7.35
28 | O=C(CN1CCCC(O)C1)NC(=O)NCc1cccs1 (stereo not given) | -3.76
29 | Cc1cc(C[S+]([O-])CC(=O)Nc2c(C)cccc2C)no1 (stereo not given) | -7.01
30 | COCCN1CCC2(CC1)CC(COC)N(c1ncccn1)C2 (stereo not given) | -4.36
31 | Cc1noc([C@H]2C[C@H]3OCC[C@H]3N(S(=O)(=O)C3CC3)C2)n1 | 0.988
32 | O=C(Cc1cccc(F)c1)NCCNCc1ccco1 | -9.13
33 | CC(=O)Nc1cccc(C(=O)Nc2cnc3n2CCCC3)c1 | -3.85
34 | Cc1nc(C)n(CC2CCCN2CC(=O)NCc2ccco2)n1 (stereo not given) | -0.786
35 | O=C(c1n[nH]c2ccccc12)N1CCCC1c1noc(C2CC2)n1 (stereo not given) | -4.36
36 | Cn1cc(N2CCCC(NCc3cccc4c3OCCCO4)C2)cn1 (stereo not given) | -4.17
37 | CC(C)c1noc(C(C)N2CCN(CCN3CCCC3=O)CC2)n1 (stereo not given) | -5.03
38 | Cc1cc(S(=O)(=O)N2CCCc3ccc(F)cc32)sc1C(=O)O | -6.14
39 | Cc1nc(C2CCCN2CCCNS(C)(=O)=O)no1 (stereo not given) | -3.7
40 | Cc1ncsc1CN1CC[C@H]2OCC[C@@]2(C(=O)NC(C)C)C1 | -3.99
